Columns and labels:
Assay in all cases: DAPPL (digital affinity profiling via proximity ligation, sequencing); 10 mM Tris-HCl pH 7.5, 50 mM NaCl, 1 mM DTT, 4% glycerol, room temperature, 30 min; GST-TFs on glutathione beads, 16-mer random dsDNA library, 0.1% formaldehyde crosslink after washing; high values mean tight binding
FLI1 = target: T1, FLI1 (Homo sapiens, UniProt Q01543 1-452); conditions: protein: recombinant; tags: N-terminal GST; dsDNA, one strand shown
T1 sequence: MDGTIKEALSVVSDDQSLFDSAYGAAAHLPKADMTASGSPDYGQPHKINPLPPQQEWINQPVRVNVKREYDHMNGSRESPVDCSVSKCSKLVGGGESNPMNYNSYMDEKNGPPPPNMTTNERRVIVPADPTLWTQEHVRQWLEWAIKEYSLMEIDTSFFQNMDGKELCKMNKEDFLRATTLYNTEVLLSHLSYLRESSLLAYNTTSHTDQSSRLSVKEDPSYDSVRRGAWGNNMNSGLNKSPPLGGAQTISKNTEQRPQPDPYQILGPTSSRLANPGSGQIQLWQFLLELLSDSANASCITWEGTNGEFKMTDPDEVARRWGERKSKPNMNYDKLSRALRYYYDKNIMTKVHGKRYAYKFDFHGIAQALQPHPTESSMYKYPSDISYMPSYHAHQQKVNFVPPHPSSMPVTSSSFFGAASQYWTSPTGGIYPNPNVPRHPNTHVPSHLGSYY
Summary of the method: (§1)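 Each value of binding signal is a hexamer's read frequency for a factor divided by the same hexamer's frequency in the tag-only sample. Barcoded, bead-captured GST fusions of human transcription factors made in yeast were pooled with that sample and incubated with 200 nmole of a random double-stranded 16-mer DNA library in Tris/NaCl/DTT/glycerol buffer at room temperature for 30 min. Washing, 0.1% formaldehyde crosslinking, proximity ligation, PCR and Illumina NextSeq500 sequencing followed.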

ELK1 = target: T2, ELK1 (Homo sapiens, UniProt P19419 1-428); conditions: protein: recombinant; tags: N-terminal GST; dsDNA, one strand shown
T2 sequence: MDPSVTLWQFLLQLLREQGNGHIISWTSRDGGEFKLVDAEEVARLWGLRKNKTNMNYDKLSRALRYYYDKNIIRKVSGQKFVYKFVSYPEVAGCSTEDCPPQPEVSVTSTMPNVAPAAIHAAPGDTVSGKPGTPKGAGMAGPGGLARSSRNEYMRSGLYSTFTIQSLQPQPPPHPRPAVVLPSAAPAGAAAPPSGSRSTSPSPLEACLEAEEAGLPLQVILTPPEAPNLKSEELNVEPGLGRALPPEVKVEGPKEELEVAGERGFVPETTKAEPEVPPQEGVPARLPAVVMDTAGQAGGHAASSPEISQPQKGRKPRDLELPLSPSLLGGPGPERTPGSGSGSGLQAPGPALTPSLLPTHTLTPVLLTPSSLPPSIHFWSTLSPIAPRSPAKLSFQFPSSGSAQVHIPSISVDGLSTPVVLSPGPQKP
Summary of the method: as §1

GABPA = target: T3, GABPA (Homo sapiens, UniProt Q06546 1-454); conditions: protein: recombinant; tags: N-terminal GST; dsDNA, one strand shown
T3 sequence: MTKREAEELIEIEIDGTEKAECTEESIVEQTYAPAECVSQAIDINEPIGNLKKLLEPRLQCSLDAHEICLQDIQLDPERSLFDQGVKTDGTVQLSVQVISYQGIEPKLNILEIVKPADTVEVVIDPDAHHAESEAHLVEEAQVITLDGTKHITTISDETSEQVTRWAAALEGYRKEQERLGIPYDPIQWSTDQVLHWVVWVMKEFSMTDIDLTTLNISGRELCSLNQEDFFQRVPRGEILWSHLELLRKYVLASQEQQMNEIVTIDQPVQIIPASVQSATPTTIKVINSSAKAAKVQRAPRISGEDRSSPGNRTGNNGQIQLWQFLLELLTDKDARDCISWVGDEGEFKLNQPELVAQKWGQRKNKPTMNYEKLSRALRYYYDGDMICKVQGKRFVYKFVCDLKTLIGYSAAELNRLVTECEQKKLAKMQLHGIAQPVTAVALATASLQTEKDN
Summary of the method: as §1

ERG = target: T4, ERG (Homo sapiens, UniProt P11308 1-479); conditions: protein: recombinant; tags: N-terminal GST; dsDNA, one strand shown
T4 sequence: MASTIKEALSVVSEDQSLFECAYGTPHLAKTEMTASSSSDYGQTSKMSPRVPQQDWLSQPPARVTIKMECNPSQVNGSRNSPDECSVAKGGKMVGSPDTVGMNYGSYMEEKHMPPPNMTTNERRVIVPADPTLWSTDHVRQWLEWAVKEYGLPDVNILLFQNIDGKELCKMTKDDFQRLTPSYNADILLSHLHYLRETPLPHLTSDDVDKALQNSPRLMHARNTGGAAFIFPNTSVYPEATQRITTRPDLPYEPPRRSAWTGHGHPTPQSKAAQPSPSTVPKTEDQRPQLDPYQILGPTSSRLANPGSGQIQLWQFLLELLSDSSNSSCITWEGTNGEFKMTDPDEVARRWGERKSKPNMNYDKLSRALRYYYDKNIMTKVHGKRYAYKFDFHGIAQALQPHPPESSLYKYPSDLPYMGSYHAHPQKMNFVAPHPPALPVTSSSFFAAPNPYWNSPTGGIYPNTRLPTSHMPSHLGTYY
Summary of the method: as §1

ELF1 = ELF1 (Homo sapiens, UniProt P32519 1-619); conditions: protein: recombinant; tags: N-terminal GST; dsDNA, one strand shown
Summary of the method: as §1

EHF = target: T5, EHF (Homo sapiens, UniProt Q9NZC4 1-300); conditions: protein: recombinant; tags: N-terminal GST; dsDNA, one strand shown
T5 sequence: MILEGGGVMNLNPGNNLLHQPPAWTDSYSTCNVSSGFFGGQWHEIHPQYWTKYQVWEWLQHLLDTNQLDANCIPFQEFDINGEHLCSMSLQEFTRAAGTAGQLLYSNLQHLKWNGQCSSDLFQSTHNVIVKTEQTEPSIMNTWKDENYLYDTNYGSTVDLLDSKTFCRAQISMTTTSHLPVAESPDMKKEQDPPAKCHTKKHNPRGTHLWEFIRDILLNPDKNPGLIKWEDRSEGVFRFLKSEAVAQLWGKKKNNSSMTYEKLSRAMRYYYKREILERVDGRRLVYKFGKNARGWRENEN
Summary of the method: as §1

SPI1 = SPI1 (Homo sapiens, UniProt P17947 1-270); conditions: protein: recombinant; tags: N-terminal GST; dsDNA, one strand shown
Summary of the method: as §1

SPIB = SPIB (Homo sapiens, UniProt Q01892 1-262); conditions: protein: recombinant; tags: N-terminal GST; dsDNA, one strand shown
Summary of the method: as §1

ELK3 = target: T6, ELK3 (Homo sapiens, UniProt P41970 1-407); conditions: protein: recombinant; tags: N-terminal GST; dsDNA, one strand shown
T6 sequence: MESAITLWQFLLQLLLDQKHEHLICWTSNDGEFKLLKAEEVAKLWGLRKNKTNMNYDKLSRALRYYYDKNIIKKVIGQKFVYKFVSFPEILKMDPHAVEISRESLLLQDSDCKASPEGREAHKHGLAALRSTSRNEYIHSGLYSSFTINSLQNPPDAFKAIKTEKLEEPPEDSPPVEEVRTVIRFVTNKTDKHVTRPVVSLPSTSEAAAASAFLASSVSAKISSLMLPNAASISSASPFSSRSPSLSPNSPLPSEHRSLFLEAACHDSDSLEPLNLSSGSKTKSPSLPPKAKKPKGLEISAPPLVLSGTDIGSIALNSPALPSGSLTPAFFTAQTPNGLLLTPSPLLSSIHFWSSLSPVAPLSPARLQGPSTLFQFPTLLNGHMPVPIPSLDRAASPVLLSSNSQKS
Summary of the method: as §1

FEV = target: T7, FEV (Homo sapiens, UniProt Q99581 1-238); conditions: protein: recombinant; tags: N-terminal GST; dsDNA, one strand shown
T7 sequence: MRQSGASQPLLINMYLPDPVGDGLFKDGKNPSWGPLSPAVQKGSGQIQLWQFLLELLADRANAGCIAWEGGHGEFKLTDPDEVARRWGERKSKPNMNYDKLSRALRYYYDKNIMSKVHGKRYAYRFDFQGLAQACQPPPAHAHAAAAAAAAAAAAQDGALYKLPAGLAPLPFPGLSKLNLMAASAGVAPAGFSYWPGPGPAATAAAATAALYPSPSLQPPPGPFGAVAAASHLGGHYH
Summary of the method: as §1

ETV5 = ETV5 (Homo sapiens, UniProt P41161 1-510); conditions: protein: recombinant; tags: N-terminal GST; dsDNA, one strand shown
Summary of the method: as §1

HSF1 = HSF1 (Homo sapiens, UniProt Q00613 1-529); conditions: protein: recombinant; tags: N-terminal GST; chain copies: 3; dsDNA, one strand shown
Summary of the method: as §1

SPIC = target: T8, SPIC (Homo sapiens, UniProt Q8N5J4 1-248); conditions: protein: recombinant; tags: N-terminal GST; dsDNA, one strand shown
T8 sequence: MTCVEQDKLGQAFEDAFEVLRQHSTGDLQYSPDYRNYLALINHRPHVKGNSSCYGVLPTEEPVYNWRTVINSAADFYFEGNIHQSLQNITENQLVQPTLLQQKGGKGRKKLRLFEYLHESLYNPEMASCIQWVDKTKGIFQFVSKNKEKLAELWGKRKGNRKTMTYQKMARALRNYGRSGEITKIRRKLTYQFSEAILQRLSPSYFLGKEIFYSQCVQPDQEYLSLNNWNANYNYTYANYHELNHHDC
Summary of the method: as §1

ELF4 = ELF4 (Homo sapiens, UniProt Q99607 1-663); conditions: protein: recombinant; tags: N-terminal GST; dsDNA, one strand shown
Summary of the method: as §1

ELK4 = target: T9, ELK4 (Homo sapiens, UniProt P28324-2 1-405); conditions: protein: recombinant; tags: N-terminal GST; dsDNA, one strand shown
T9 sequence: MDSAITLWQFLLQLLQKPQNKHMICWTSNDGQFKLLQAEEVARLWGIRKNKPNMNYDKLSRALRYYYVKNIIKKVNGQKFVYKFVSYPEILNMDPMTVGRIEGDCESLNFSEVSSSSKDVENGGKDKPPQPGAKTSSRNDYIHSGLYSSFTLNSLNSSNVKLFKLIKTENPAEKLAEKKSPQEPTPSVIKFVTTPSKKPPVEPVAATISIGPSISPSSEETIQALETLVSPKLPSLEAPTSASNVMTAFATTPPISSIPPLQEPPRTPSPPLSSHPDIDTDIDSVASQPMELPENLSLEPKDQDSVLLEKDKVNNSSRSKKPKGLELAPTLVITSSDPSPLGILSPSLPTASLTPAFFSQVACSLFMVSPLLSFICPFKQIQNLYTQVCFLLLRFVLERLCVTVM
Summary of the method: as §1

ETV2 = target: T10, ETV2 (Homo sapiens, UniProt O00321 1-342); conditions: protein: recombinant; tags: N-terminal GST; dsDNA, one strand shown
T10 sequence: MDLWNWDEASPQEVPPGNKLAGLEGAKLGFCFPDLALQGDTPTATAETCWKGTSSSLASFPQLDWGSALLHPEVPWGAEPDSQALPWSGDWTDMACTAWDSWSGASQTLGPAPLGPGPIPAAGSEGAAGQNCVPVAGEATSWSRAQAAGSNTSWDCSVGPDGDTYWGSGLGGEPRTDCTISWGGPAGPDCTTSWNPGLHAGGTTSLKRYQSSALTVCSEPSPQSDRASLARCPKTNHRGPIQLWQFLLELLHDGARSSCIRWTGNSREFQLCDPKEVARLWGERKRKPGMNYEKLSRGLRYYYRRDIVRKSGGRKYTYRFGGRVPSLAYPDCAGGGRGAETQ
Summary of the method: as §1

ELF3 = target: T11, ELF3 (Homo sapiens, UniProt P78545 1-371); conditions: protein: recombinant; tags: N-terminal GST; dsDNA, one strand shown
T11 sequence: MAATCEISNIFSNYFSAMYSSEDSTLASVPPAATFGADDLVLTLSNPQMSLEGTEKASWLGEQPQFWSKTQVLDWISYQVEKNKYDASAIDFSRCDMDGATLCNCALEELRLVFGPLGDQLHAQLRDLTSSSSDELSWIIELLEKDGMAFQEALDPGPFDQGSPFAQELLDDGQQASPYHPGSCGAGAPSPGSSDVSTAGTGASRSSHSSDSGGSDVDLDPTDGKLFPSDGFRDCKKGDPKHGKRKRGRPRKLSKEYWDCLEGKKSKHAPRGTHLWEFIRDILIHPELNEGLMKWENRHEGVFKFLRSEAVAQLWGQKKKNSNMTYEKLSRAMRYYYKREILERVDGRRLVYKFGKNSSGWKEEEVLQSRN
Summary of the method: as §1

CRX = CRX (Homo sapiens, UniProt O43186 1-299); conditions: protein: recombinant; tags: N-terminal GST; dsDNA, one strand shown
Summary of the method: as §1

ETV1 = ETV1 (Homo sapiens, UniProt P50549 1-477); conditions: protein: recombinant; tags: N-terminal GST; dsDNA, one strand shown
Summary of the method: as §1

Chain of SPIB (Q01892 whole entry): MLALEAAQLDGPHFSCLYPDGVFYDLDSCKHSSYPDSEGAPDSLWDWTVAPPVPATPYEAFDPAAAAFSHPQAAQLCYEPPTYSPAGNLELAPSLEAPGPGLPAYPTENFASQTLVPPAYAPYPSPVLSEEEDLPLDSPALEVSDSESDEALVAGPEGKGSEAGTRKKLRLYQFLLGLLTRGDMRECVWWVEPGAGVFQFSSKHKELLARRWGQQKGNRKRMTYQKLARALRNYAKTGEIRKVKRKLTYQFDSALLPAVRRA
Chain of ETV1 (P50549 whole entry): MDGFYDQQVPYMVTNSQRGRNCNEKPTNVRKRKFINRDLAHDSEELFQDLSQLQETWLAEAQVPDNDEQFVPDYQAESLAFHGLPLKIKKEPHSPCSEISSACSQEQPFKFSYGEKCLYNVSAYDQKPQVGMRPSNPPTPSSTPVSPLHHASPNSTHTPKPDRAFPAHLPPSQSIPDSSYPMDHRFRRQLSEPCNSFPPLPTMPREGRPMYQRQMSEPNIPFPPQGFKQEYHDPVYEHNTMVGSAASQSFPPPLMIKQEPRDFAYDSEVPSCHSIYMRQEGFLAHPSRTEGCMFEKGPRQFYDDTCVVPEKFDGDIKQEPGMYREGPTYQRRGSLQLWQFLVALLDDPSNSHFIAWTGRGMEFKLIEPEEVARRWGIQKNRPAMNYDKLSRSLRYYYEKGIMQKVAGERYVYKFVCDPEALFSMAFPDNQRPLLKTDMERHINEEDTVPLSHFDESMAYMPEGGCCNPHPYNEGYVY
Chain of CRX (O43186 whole entry): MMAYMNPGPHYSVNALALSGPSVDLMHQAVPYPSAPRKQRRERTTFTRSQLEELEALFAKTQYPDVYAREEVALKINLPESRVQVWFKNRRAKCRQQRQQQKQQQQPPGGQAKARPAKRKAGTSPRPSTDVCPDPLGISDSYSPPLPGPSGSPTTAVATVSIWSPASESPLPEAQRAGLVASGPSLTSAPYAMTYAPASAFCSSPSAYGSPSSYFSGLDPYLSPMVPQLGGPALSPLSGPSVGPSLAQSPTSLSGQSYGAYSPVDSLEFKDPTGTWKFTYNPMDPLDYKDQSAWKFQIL
Chain of ETV5 (P41161 whole entry): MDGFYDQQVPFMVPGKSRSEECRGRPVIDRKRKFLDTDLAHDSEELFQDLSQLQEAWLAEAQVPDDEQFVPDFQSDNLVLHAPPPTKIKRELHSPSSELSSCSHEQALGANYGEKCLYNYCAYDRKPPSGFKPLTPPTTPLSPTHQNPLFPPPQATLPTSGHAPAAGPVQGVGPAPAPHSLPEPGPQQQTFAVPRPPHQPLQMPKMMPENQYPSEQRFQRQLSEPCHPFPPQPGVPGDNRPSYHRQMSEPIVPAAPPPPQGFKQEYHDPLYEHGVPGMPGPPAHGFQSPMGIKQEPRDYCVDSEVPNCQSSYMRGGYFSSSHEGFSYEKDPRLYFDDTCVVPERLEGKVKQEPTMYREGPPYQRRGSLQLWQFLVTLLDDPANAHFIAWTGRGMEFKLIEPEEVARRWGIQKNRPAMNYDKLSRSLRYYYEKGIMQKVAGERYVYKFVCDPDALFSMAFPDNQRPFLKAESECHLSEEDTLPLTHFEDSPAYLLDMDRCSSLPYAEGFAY
Chain of HSF1 (Q00613 whole entry): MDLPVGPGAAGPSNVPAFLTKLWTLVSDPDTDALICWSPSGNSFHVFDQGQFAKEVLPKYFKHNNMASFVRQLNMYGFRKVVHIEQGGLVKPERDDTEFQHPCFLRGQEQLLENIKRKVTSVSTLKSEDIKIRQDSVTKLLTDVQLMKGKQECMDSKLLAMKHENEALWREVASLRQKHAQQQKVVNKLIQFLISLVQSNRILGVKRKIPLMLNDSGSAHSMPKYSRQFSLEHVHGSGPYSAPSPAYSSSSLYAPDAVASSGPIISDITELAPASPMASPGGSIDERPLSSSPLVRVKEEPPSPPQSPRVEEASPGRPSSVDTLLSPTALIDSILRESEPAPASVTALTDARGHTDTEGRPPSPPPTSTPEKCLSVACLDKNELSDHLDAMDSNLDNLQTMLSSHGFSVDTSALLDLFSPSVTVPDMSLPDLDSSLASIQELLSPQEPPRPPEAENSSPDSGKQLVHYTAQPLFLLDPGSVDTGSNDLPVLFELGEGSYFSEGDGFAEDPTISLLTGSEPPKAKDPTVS
Chain of ELF1 (P32519 whole entry): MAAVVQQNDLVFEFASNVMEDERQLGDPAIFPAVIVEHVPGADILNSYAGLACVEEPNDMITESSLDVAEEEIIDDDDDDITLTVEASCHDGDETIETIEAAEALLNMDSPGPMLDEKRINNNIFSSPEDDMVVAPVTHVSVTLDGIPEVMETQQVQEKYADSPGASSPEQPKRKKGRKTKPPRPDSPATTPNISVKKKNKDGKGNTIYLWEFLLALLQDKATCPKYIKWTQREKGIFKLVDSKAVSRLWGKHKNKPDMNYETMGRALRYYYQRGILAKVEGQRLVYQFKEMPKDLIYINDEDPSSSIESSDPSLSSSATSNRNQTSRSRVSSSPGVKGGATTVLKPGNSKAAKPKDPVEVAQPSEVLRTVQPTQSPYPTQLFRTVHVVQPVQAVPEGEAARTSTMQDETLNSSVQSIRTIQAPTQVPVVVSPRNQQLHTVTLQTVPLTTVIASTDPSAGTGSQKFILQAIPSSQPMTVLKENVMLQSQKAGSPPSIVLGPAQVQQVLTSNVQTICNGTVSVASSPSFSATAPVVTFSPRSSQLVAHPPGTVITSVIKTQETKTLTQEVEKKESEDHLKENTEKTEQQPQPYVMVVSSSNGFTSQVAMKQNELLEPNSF
Chain of ELF4 (Q99607 whole entry): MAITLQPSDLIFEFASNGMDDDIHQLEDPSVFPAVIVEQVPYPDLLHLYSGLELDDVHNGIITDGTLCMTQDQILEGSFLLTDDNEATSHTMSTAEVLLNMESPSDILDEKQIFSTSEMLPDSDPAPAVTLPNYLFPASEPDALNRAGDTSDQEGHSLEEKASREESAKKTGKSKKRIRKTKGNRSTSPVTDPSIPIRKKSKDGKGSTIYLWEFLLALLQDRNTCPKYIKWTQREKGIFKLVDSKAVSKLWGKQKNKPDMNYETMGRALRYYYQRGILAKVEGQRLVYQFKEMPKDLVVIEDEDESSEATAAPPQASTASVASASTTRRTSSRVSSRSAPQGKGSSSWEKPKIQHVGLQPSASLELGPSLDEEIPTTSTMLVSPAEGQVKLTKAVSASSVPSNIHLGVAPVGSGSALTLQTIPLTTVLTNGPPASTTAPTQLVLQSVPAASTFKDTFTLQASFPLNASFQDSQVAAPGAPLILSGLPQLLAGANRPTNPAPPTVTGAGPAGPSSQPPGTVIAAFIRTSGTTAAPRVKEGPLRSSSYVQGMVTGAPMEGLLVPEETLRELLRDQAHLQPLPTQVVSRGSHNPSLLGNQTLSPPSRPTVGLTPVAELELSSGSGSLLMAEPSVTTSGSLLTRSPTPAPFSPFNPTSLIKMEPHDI

TGCTCT was tested, and the binding signal (FLI1) was 1.34 fold enrichment (6-mer frequency, TF over GST control), the binding signal (ELK1) was 1.48 fold enrichment (6-mer frequency, TF over GST control) and the binding signal (GABPA) was 1.35 fold enrichment (6-mer frequency, TF over GST control). The binding signal (ERG) was 1.26 fold enrichment (6-mer frequency, TF over GST control), the binding signal (ELF1) was 1.34 fold enrichment (6-mer frequency, TF over GST control) and the binding signal (EHF) was 1.19 fold enrichment (6-mer frequency, TF over GST control). The binding signal (SPI1) was 1.42 fold enrichment (6-mer frequency, TF over GST control), the binding signal (SPIB) was 1.42 fold enrichment (6-mer frequency, TF over GST control) and the binding signal (ELK3) was 1.3 fold enrichment (6-mer frequency, TF over GST control). For the same sequence, the binding signal (FEV) was 1.37 fold enrichment (6-mer frequency, TF over GST control), the binding signal (ETV5) was 1.37 fold enrichment (6-mer frequency, TF over GST control) and the binding signal (HSF1) was 1.3 fold enrichment (6-mer frequency, TF over GST control). The binding signal (SPIC) was 1.2 fold enrichment (6-mer frequency, TF over GST control), the binding signal (ELF4) was 1.36 fold enrichment (6-mer frequency, TF over GST control) and the binding signal (ELK4) was 1.38 fold enrichment (6-mer frequency, TF over GST control). The binding signal (ETV2) was 1.47 fold enrichment (6-mer frequency, TF over GST control), the binding signal (ELF3) was 1.36 fold enrichment (6-mer frequency, TF over GST control) and the binding signal (CRX) was 1.24 fold enrichment (6-mer frequency, TF over GST control). The binding signal (ETV1) was 1.33 fold enrichment (6-mer frequency, TF over GST control).
